Inconclusive results are not listed. Calls of active or inactive are those of the source. Calls follow the shape of the dose curve; as a rule, active = well fitted curve in the direction sought with a large enough effect; inconclusive = small, poorly fitted or top-dose-only effect, or another doubt; inactive = no such curve, though single readings can be large; an effect the other way counts as inactive or inconclusive.
Columns and labels:
[1] = Panc-1005 Cancer Cell Toxicity qHTS against the NCATS CANVASS Library (AID 1347349); also: nearly all actives have a fitted effect of over 60% in size; also: potency is read from the fitted curve at half-maximal effect; as to activity change, negative = cytotoxicity: series mostly up to about 38 µM; % is scaled to controls: 0 for no effect and ±100 for the full control effect
How it was run: (§1)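 Per well, 1000 cells; exposure 72 h with compound at 11 final concentrations; readout CellTiter-Glo luminescence.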

[2] = SW1088 Cancer Cell Toxicity qHTS against the NCATS CANVASS Library (AID 1347350); also: nearly all actives have a fitted effect of over 75% in size; also: potency is read from the fitted curve at half-maximal effect; as to activity change, negative = cytotoxicity: series mostly up to about 38 µM; % is scaled to controls: 0 for no effect and ±100 for the full control effect
How it was run: as §1

[3] = COV-362 Cancer Cell Toxicity qHTS against the NCATS CANVASS Library (AID 1347352); also: potency is read from the fitted curve at half-maximal effect; as to activity change, negative = cytotoxicity: series mostly up to about 38 µM; % is scaled to controls: 0 for no effect and ±100 for the full control effect
How it was run: (§2)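 qHTS cytotoxicity: compounds tested in 11 concentrations on 1000 seeded cells per well over 72 h; bortezomib served as control; signal from CellTiter-Glo luminescence.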

[4] = A2780 Cisplatin Sensitive Ovarian Cancer Cell Toxicity qHTS against the NCATS CANVASS Library (AID 1347353); also: nearly all actives have a fitted effect of over 60% in size; also: potency is read from the fitted curve at half-maximal effect
How it was run: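 Seventy-two-hour exposure of cisplatin-sensitive A2780 ovarian cells to an 11-concentration qHTS series; cytotoxicity is inferred from loss of ATPLite luminescence. Bortezomib titration served as positive control.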

[5] = UWB1.289-WTBRCA1 Cancer Cell Toxicity qHTS against the NCATS CANVASS Library (AID 1347354); also: potency is read from the fitted curve at half-maximal effect
How it was run: as §2

[6] = system: NAD(P)H diaphorase (Clostridium kluyveri); test: Diaphorse counterscreen qHTS: Assay Interference Panel against the NCATS CANVASS Library (AID 1347362); also: 0% is about no effect
How it was run: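 Clostridium kluyveri diaphorase in PBS with 0.01% Tween-20 was preincubated 15 min at room temperature in the dark with compounds (11-point series). Resorufin fluorescence (ex 525/20, em 598/25) was read 5 min after adding resazurin/NADH.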

[7] = KB-8-5-11 Cancer Cell Toxicity qHTS against the NCATS CANVASS Library (AID 1347364); also: nearly all actives have a fitted effect of over 75% in size; also: potency is read from the fitted curve at half-maximal effect
How it was run: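 Natural products were titrated in 11 points onto KB-8-5-11 cells, 500 per well, and cytotoxicity was scored from CellTiter-Glo luminescence after 72 hr culture.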

[8] = G06 Cancer Cell Toxicity qHTS against the NCATS CANVASS Library (AID 1347368); also: nearly all actives have a fitted effect of over 60% in size; also: potency is read from the fitted curve at half-maximal effect
How it was run: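 Cytotoxicity toward canine glioma G06 cells is scored from cellular ATP via luminescence after 72 hr compound exposure at 500 cells/well.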

[9] = qHTS for Hypoxia signaling pathway (HIF-1) agonists against the NCATS CANVASS Library (AID 1347375); also: potency is read from the fitted curve at half-maximal effect; as to activation: 0% is about no effect
How it was run: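 Inducers of HIF-1 signaling were detected in ME-180 cells bearing an HRE-driven beta-lactamase reporter after 17 h compound exposure. Activity came from CCF4-AM FRET emission ratio (460/530 nm) in qHTS format.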

[10] = DH5-alpha competent E. coli microbial cell viability qHTS against the NCATS CANVASS Library (AID 1347377); conditions: outcome: dose series up to 46.1 µM unless noted
How it was run: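 Cell viability of competent DH5-alpha E. coli is scored from ATP content by luminescence. Cells sit overnight at 37C with compound across an 11-point concentration series.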

[11] = qHTS for H2AX Agonists against the NCATS CANVASS Library (AID 1347378);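 also: phospho-H2AX S139 level in CHO-K1 lysates by TR-FRET emission ratio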; also: potency is read from the fitted curve at half-maximal effect; as to activation: 0% is about no effect
How it was run: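 Signal is the 665/620 nm emission ratio from europium cryptate and d2 antibody pair, rising with S139-phosphorylated H2AX. CHO-K1 cells saw test agents for 3 hr at 37C; detection ran 24 hr at room temperature.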

[12] = qHTS for Inflammasome Signaling Inhibitors: IL-1-beta AlphaLISA screen against the NCATS CANVASS Library (AID 1347379);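 also: human THP-1 cells primed with LPS then triggered with ATP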;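 as to Potency: secreted IL-1B measured as AlphaLISA emission at 615 nm; potency is read from the fitted curve at half-maximal effect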;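 as to activity change, negative = inhibition: secreted IL-1B measured as AlphaLISA emission at 615 nm; % is scaled to controls: 0 for no effect and ±100 for the full control effect; lower signal means less IL-1B release which is the wanted effect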
How it was run: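 Human THP-1 cells were pretreated 1 hr at 37 °C with compounds (up to 57.5 uM final), then stimulated with LPS (250 ng/mL final) and ATP (1.25 mM final). Secreted IL-1B was read by AlphaLISA after 16 hr.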

[13] = Cytotoxicity qHTS for assessment of Hepg2 cells membrane integrity screened against the NCATS CANVASS Library (AID 1347387)
How it was run: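 Fluorescence proportional to lysed-cell number, from LDH leaking out of HepG2 cells exposed 5 hr at 37C to 0.59 nM - 46 uM compound (11-point qHTS), is measured after 10 min with CytoTox-ONE.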

[14] = qHTS assay for small molecule disruptors of mitochondrial membrane potential screened against the NCATS CANVASS Library (AID 1347389); also: series mostly up to about 46 µM; % is scaled to controls: 0 for no effect and ±100 for the full control effect; nearly all actives have a fitted effect of over 60% in size
How it was run: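 Compounds tested in 11-point qHTS series on HepG2 cells for 1 hr; membrane-potential dye added for 30 min at 37C. Lower red-to-green ratio indicates loss of potential.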

[15] = qHTS for activators of Nrf2/ARE signaling pathway screened against the NCATS CANVASS Library (AID 1347391); also: 0% is about no effect; nearly all actives have a fitted effect of over 60% in size
How it was run: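 Cells carrying an ARE-driven beta-lactamase reporter (HepG2 background) are dosed for 16 h, then stained with CCF4. Cell viability in the same wells is measured by CellTiter-Glo luminescence.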

[16] = qHTS for activators of dead-cell proteases activity screened against the NCATS CANVASS Library (AID 1347392);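 also: luminescence from protease leaking out of membrane-damaged cells cleaving impermeant substrate; 0% is about no effect; rising signal means more cytotoxicity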
How it was run: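 HepG2 cells (2000/well) attached 18 h at 37C, then exposed 5 h to compounds (11-point qHTS). Dead-cell protease activity read as luminescence from cell-impermeant AAF-aminoluciferin substrate after 15 min at room temperature.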

[17] = qHTS for inhibitors of ER calcium dysfunction: SERCaMP assay screened against the NCATS CANVASS Library (AID 1347393);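 also: series mostly up to about 77 µM; % is scaled to controls: 0 for no effect and ±100 for the full control effect; lower secreted reporter signal means inhibitor of ER calcium depletion; nearly all actives have a fitted effect of over 40% in size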
How it was run: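 qHTS in SH-SY5Y reporter cells: 16 h compound pretreatment, 4 h thapsigargin, then secreted Gaussia luciferase measured by luminescence.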

[18] = Vero-766 cells viability qHTS against the NCATS CANVASS Library: Counterscreen for Zika virus inhibition assay (AID 1347394); also: nearly all actives have a fitted effect of over 60% in size; also: potency is read from the fitted curve at half-maximal effect
How it was run: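 Counterscreen for toxicity: Vero 766 cells exposed 72 h to an 11-point compound series, viability by CellTiter-Glo.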

[19] = qHTS for inhibitors of Wild type Zika virus screened against the NCATS CANVASS Library (AID 1347396);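 also: ATP luminescence of surviving cells so rescue from viral cell killing; series mostly up to about 46 µM; % is scaled to controls: 0 for no effect and ±100 for the full control effect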
How it was run: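 Using ATP-based luminescence (CellTiter Glo), this screen scores rescue of Vero 766 cells from wild-type Zika killing at 72 h post-infection. Compounds are tested in a concentration series.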

[20] = Secretion counterscreen for inhibitors of the SERCaMP assay screened against the NCATS CANVASS Library (AID 1347390);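 also: light from luciferase secreted into medium read as a measure of general secretion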; also: potency is read from the fitted curve at half-maximal effect
How it was run: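 Natural products are titrated in an 11-point series up to 77 uM onto SH-SY5Y-GLuc STOP cells for 20 h. Secreted reporter activity is measured as coelenterazine-driven luminescence, with Brefeldin A on each plate.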

O=C(O)CC1OCc2c(O)cccc21 (stereo unspecified)
inactive: Potency [1] | Potency [2] | Potency [3] | Potency [4] | Potency [5] | Potency [6] | Potency [7] | Potency [8] | Potency [9] | outcome [10] | Potency [11] | Potency [12] | outcome [13] | Potency [14] | Potency [15] | Potency [16] | Potency [17] | Potency [18] | Potency [19]

CO[C@H]1/C=C/CC[C@@H](S[C@@H]2O[C@H](CO)[C@@H](O)[C@H](O)[C@H]2O)CC(=O)O[C@@H](/C(C)=C/[C@H](C)C(=O)CCCC2CC(=O)NC(=O)C2)[C@@H](C)[C@@H]1O
inactive: Potency [6] | Potency [9] | outcome [10] | outcome [13] | Potency [14] | Potency [15] | Potency [16] | Potency [17] | Potency [18] | Potency [19]
active: Potency [1] 4.21 µM | Potency [4] 1.05 µM | Potency [8] 1.48 µM | Potency [12] 30.6 µM | Potency [20] 7.67 µM

COc1ccc2oc3c(OC)c(OC)c(OC)c(OC)c3c(=O)c2c1
inactive: activity change, negative = cytotoxicity [1] -8.03% [at 7.64 µM] | activity change, negative = cytotoxicity [2] 3.04% [at 7.64 µM] | activity change, negative = cytotoxicity [3] -3.36% [at 7.64 µM] | outcome [4] inactive [at 9.19 µM] | activity change, negative = cytotoxicity [5] 9.39% [at 7.64 µM] | activity change, negative = inhibition [6] -18.3% [at 11.5 µM] | activity change, negative = cytotoxic [8] -19.7% [at 9.19 µM] | activation [9] 1.59% [at 7.64 µM] | outcome [10] inactive [at 9.19 µM] | activation [11] -1.65% [at 15.3 µM] | outcome [12] inactive [at 11.5 µM] | cytotoxicity (LDH release) [13] -0.617 [at 9.19 µM] | activity change, negative = inhibition [20] -3.74% [at 15.3 µM] | activation [15] 5.78% [at 9.19 µM] | activation (cytotoxicity) [16] -1.14% [at 9.19 µM] | activity change, negative = inhibition [17] -15.7% [at 15.3 µM] | activity change, negative = cytotoxic [18] -1.29% [at 9.19 µM] | activity change, negative = antiviral [19] -12.7% [at 9.14 µM]

CN1CC[C@]2(c3cccc4c3N[C@@H]3N(C)CC[C@]43[C@@]34CCN(C)[C@@H]3Nc3c([C@]56CCN(C)[C@H]5Nc5ccccc56)cccc34)c3ccccc3N[C@H]12
active: Potency [1] 6.68 µM | Potency [2] 18.8 µM | Potency [3] 5.94 µM | Potency [4] 9.35 µM | Potency [5] 10.6 µM | Potency [7] 9.35 µM | Potency [8] 2.64 µM | Potency [9] 9.41 µM | Potency [11] 13.7 µM | Potency [12] 24.3 µM | Potency [18] 20.9 µM
inactive: Potency [6] | Potency [14] | Potency [15] | Potency [17]

C=C[C@]1(C)CC[C@@H]([C@H](C)C(=O)/C=C/C(C)C)O1
inactive: Potency [1] | Potency [2] | Potency [3] | Potency [4] | Potency [5] | Potency [6] | Potency [7] | Potency [8] | Potency [9] | outcome [10] | Potency [11] | Potency [12] | outcome [13] | Potency [14] | Potency [20] | Potency [15] | Potency [16] | Potency [18] | Potency [19]
